Reference: the supplement of paper PMC6522484
Counter-ions that a name gives are not always drawn. ± gives the standard deviation of the averaged measurements.

What was measured:
[1] = system: DLD1; experiment: cell viability (CellTiter-Glo) relative to plate median (fraction of plate median); higher = more viable cells; conditions: 10 µM, treatment time 24 h
Method in brief: (§1)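 Colorectal cancer cell lines carrying stably transduced lentiviral TCF/Wnt firefly luciferase reporters (7TFP or TCF4/Wnt) were plated in 384-well plates and treated 24 h later with kinase inhibitor library compounds at a final 10 µM for 24 h. Firefly luciferase or CellTiterGlo luminescence was read on parallel plates with a Tecan F500 reader. Signals were normalised per well to the plate median in webcellHTS2 (additive, no log transformation), and values are the mean of two independent replicates.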

[2] = system: HCT116; experiment: as above; conditions: 10 µM; treatment time 24 h; reporter: TCF4/Wnt
Method in brief: as §1

[3] = system: SW480; experiment: as above; conditions: 10 µM; treatment time 24 h; reporter: 7TFP
Method in brief: as §1

[4] = system: DLD1; experiment: TCF/Wnt firefly luciferase reporter signal relative to plate median (fraction of plate median); higher = higher Wnt reporter signal; conditions: 10 µM, treatment time 24 h
Method in brief: as §1

[5] = system: HCT116; experiment: as above; conditions: 10 µM; treatment time 24 h; reporter: TCF4/Wnt
Method in brief: as §1

[6] = system: SW480; experiment: as above; conditions: 10 µM; treatment time 24 h; reporter: 7TFP
Method in brief: as §1

SMILES	cell viability ([1]; reporter: 7TFP)	cell viability ([1]; reporter: TCF4/Wnt)	cell viability [2]	cell viability [3]	TCF/Wnt firefly luciferase reporter signal ([4]; reporter: 7TFP)	TCF/Wnt firefly luciferase reporter signal ([4]; reporter: TCF4/Wnt)	TCF/Wnt firefly luciferase reporter signal [5]	TCF/Wnt firefly luciferase reporter signal [6]
CO[C@H]1C[C@@H]2CC[C@@H](C)[C@@](O)(O2)C(=O)C(=O)N2CCCC[C@H]2C(=O)O[C@H]([C@H](C)C[C@@H]2CC[C@@H](OCCO)[C@H](OC)C2)CC(=O)[C@H](C)/C=C(\C)[C@@H](O)[C@@H](OC)C(=O)[C@H](C)C[C@H](C)/C=C/C=C/C=C/1C [Everolimus (RAD001)]	1.04 ± 0.11	1.02 ± 0.028	0.974 ± 0.094	1.26 ± 0.028	0.893 ± 0.091	1.05 ± 0.14	0.951 ± 0.15	1.42 ± 0.057
FC(F)(F)c1ccc(Nc2nc3ccc(Oc4ccnc(-c5ncc(C(F)(F)F)[nH]5)c4)cc3[nH]2)cc1 [Raf265 derivative]	1.1	1.07 ± 0.014	1.2 ± 0.21	0.975 ± 0.12	1.11 ± 0.085	1.16 ± 0.085	0.912 ± 0.28	0.81 ± 0.44
C[C@H](NC(=O)/C(C#N)=C/c1cccc(Br)n1)c1ccccc1	0.579 ± 0.082	0.529 ± 0.0085	0.183 ± 0.0028	0.899 ± 0.0057	0.041 ± 0.011	0.057 ± 0.015	0.0323 ± 0.02	0.0234 ± 0.012
COc1cc2/c(=N/c3ccc(Br)cc3F)nc[nH]c2cc1OCC1CCN(C)CC1 [Vandetanib (Zactima)]	0.921 ± 0.18	1.08 ± 0.057	1.14 ± 0.085	1.2 ± 0.035	0.9625 ± 0.0035	0.773 ± 0.093	0.916 ± 0.081	1.2 ± 0.092
CO[C@H]1C[C@@H]2CC[C@@H](C)[C@@](O)(O2)C(=O)C(=O)N2CCCC[C@H]2C(=O)O[C@H]([C@H](C)C[C@@H]2CC[C@@H](O)[C@H](OC)C2)CC(=O)[C@H](C)/C=C(\C)[C@@H](O)[C@@H](OC)C(=O)[C@H](C)C[C@H](C)/C=C/C=C/C=C/1C [Rapamycin (Sirolimus)]	1.07 ± 0.1	0.904 ± 0.15	0.95 ± 0.017	1.24 ± 0.014	1.07 ± 0.071	1.09 ± 0.26	1.38 ± 0.42	1.65 ± 0.11
Cc1ccc(NC(=O)c2cccc(C(C)(C)C#N)c2)cc1Nc1ccc2ncn(C)c(=O)c2c1	1.21 ± 0.05	1.08	0.955 ± 0.044	1.18 ± 0.028	1.04 ± 0.33	0.843 ± 0.048	1.2 ± 0.3	1.43 ± 0.12
CC(C)(C)c1cc(NC(=O)Nc2ccc(-c3cn4c(n3)sc3cc(OCCN5CCOCC5)ccc34)cc2)no1 [Quizartinib (AC220)]	0.994 ± 0.19	0.989 ± 0.086	1.15 ± 0.11	1.095 ± 0.0071	0.789 ± 0.4	1.04 ± 0.014	1.22 ± 0.18	1.26 ± 0.021
COc1ccc2c(OCc3nnc4ccc(-c5ccccc5)nn34)ccnc2c1	1.17 ± 0.05	1.06 ± 0.093	1.11 ± 0.05	0.909 ± 0.028	1.29 ± 0.028	1.27 ± 0.028	1.26 ± 0.035	1.16 ± 0.15
CNC(=O)c1cc(Oc2ccc(NC(=O)Nc3cc(C(C)(C)C)nn3-c3ccc4ncccc4c3)c(F)c2)ccn1 [DCC-2036 (Rebastinib)]	1.1 ± 0.13	1.265 ± 0.0071	0.985 ± 0.035	1.08 ± 0.099	0.817 ± 0.021	0.755 ± 0.047	0.895 ± 0.2	0.746 ± 0.06
COc1cccc2cc(-c3nc([C@H]4CC[C@H](C(=O)O)CC4)n4ncnc(N)c34)[nH]c12	1.03 ± 0.093	1.02 ± 0.056	0.816 ± 0.0042	1.19 ± 0.11	0.442 ± 0.061	0.449 ± 0.098	0.6105 ± 0.00071	0.83 ± 0.069
CC[C@@H]1C(=O)N(C)c2cnc(Nc3ccc(C(=O)NC4CCN(C)CC4)cc3OC)nc2N1C1CCCC1	0.736 ± 0.16	0.863 ± 0.04	0.56 ± 0.13	0.897 ± 0.067	1.97 ± 0.2	2.25 ± 0.078	0.983 ± 0.93	1.36 ± 0.48
CCCS(=O)(=O)Nc1ccc(F)c(C(=O)c2c[nH]c3ncc(-c4ccc(Cl)cc4)cc23)c1F [Vemurafenib (PLX4032)]	1.19 ± 0.13	0.976 ± 0.023	1.2 ± 0.05	0.878 ± 0.042	1.14 ± 0.028	0.939 ± 0.015	1.155 ± 0.0071	0.866 ± 0.11
Cc1ccc(NC(=O)c2ccc(CN3CCN(C)CC3)cc2)cc1Nc1nc(-c2cccnc2)cs1 [Masitinib (AB1010)]	0.896 ± 0.073	1 ± 0.037	0.969 ± 0.037	0.993 ± 0.053	0.821 ± 0.019	1.25 ± 0.078	0.632 ± 0.1	1.01 ± 0.071
O=C(Nc1cccc(Cl)c1)Nc1ncc(CCNc2ncnc3ccsc23)s1	0.87 ± 0.023	0.8545 ± 0.0064	0.947 ± 0.03	0.922 ± 0.012	0.743 ± 0.15	0.952 ± 0.029	1.45	0.82 ± 0.061
N=C(N)NC(=N)NCCc1ccccc1 [Phenformin hydrochloride]	1.185 ± 0.0071	1.06 ± 0.057	1.21 ± 0.18	0.923 ± 0.086	1.26 ± 0.12	1.21 ± 0.27	1.3 ± 0.51	1.17 ± 0.21
Fc1cc(-c2cccc3ncc(-c4cnn(C5CCNCC5)c4)nc23)cc(F)c1CN1CCOCC1	0.974 ± 0.14	0.981 ± 0.055	1.01 ± 0.055	1.05 ± 0.12	1.04 ± 0.19	1.02 ± 0.089	0.967 ± 0.076	1.52
N#Cc1c(O)c2c(-c3ccc(-c4ccccc4O)cc3)csc2[nH]c1=O	1.13 ± 0.014	1.13 ± 0.071	1.25	0.922 ± 0.052	1.03 ± 0.014	0.96 ± 0.2	1.08 ± 0.064	0.976 ± 0.16
O=C1NC(=O)/C(=C/c2ccc3nccc(-c4ccncc4)c3c2)S1	0.973 ± 0.038	1.07 ± 0.071	0.597 ± 0.061	1.02 ± 0.13	0.312 ± 0.018	0.564 ± 0.29	0.417 ± 0.25	0.572 ± 0.07
CN1CCN(C2CCN(C(=O)Nc3cc(Oc4ccc(NC(=O)C5(C(=O)Nc6ccc(F)cc6)CC5)c(F)c4)ccn3)CC2)CC1 [Golvatinib (E7050)]	0.964 ± 0.18	0.904 ± 0.011	1.07 ± 0.064	1.16 ± 0.064	0.719 ± 0.03	0.728 ± 0.028	0.915 ± 0.12	1.06 ± 0.12
COc1cc2ncnc(Nc3cccc(Br)c3)c2cc1OC	1.15 ± 0.15	1.07 ± 0.064	1.06 ± 0.086	1.03 ± 0.071	0.631 ± 0.37	0.58 ± 0.13	0.911 ± 0.11	0.838 ± 0.09
O=C1NC(=O)[C@@H](c2cn3c4c(cccc24)CCC3)[C@@H]1c1c[nH]c2ccccc12 [ARQ 197 (Tivantinib)]	0.995 ± 0.18	1.01 ± 0.017	0.593 ± 0.15	1.07 ± 0.014	0.632 ± 0.25	0.788 ± 0.31	0.241 ± 0.028	0.701 ± 0.043
